# Assay results published in ChEMBL document CHEMBL3988442, “University of Dundee, Small-Polar-MMV Screening Library” (2021).
# For some assays here: Results with a measured potency or affinity are listed apart.
# Experiments:
# Parameters in all cases: scale not given: direction of the effect not stated beside the values
# [1] = biological target: Protein translocase subunit SecA (Escherichia coli (strain K12)) (UniProt P10408); assay: Assay to Identify E. coli SecA ATPase Inhibitors; assay type: functional; conditions: 30 µM
# [2] = biological target: T1, Ubiquitin-activating enzyme e1, putative (Leishmania donovani (strain BPK282A1)) (UniProt E9BSI1); assay: Leishmania donovani Ubiquitin Activating Enzyme (LdE1); assay type: functional; conditions: 30 µM
# T1 sequence (whole entry): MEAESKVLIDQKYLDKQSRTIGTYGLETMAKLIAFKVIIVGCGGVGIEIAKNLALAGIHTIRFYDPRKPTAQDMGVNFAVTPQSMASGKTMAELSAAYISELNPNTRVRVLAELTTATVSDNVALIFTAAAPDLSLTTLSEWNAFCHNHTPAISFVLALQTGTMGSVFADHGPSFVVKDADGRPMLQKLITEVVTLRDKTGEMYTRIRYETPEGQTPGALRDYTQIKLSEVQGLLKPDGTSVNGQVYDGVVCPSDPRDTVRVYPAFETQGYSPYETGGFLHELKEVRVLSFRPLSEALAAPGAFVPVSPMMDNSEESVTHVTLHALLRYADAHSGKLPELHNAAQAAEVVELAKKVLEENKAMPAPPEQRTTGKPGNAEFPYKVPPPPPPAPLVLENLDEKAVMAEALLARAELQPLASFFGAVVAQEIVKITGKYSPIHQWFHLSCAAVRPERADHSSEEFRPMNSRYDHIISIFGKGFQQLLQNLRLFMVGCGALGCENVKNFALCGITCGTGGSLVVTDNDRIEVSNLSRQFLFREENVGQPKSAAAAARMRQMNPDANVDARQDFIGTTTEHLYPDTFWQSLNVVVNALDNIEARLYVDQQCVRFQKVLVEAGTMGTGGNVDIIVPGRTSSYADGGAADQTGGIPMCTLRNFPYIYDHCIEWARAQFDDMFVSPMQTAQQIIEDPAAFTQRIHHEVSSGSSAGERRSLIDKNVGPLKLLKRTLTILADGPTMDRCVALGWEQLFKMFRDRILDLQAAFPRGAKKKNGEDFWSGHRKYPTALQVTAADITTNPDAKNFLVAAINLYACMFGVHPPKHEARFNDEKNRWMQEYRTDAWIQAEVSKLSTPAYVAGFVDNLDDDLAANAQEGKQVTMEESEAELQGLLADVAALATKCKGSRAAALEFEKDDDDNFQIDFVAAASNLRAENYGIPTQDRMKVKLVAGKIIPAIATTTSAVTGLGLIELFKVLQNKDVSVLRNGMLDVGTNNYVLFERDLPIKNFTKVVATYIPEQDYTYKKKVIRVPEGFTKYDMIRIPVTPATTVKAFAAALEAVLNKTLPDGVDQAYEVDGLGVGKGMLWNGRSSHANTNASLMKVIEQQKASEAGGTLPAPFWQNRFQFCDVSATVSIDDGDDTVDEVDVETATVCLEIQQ
# [3] = biological target: AMP-activated protein kinase, AMPK (Homo sapiens) (UniProt P54646+O43741+P54619+Q9UGJ0+Q9Y478+Q13131+Q9UGI9); assay: AMP-dependent Kinase enzyme assay. An in vitro enzyme assay that detects ADP turnover that is directly proportional to AMPK activity. This uses naive AMPK that is activated during the assay with MK-8722; assay type: functional; conditions: 30 µM
# [4] = biological target: Sialic acid-binding Ig-like lectin 9 (Homo sapiens) (UniProt Q9Y336); assay: Hs-Siglec9 ALPHAscreen SOP 20170721; conditions: 10 µM
# Trypanosoma cruzi = assay: Trypanosoma cruzi phosphomannomutase and mannose-1-phosphate guanylyltransferase assay; assay type: functional; conditions: 10 µM
# [5] = biological target: T2, Arginase-2, mitochondrial (Homo sapiens) (UniProt P78540); assay: in vitro enzyme assay to detect the production of urea directly proportional to the activity of Arginase II; assay type: functional; conditions: 33.3 µM; further: in the data most compounds retested in dose-response had high values
# T2 sequence (whole entry): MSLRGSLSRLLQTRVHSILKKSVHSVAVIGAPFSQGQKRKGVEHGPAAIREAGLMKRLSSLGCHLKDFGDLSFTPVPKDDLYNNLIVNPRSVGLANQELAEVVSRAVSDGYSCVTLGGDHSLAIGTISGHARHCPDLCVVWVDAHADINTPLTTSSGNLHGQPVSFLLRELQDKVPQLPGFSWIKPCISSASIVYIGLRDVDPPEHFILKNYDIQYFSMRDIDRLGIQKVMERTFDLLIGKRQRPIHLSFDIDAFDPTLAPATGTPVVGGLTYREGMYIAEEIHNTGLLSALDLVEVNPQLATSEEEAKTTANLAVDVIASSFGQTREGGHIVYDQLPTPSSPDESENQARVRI
# [6] = biological target: T3, Proteasome subunit beta (Trypanosoma cruzi) (UniProt O96673); assay: Trypanosoma cruzi proteasome chymotrypsin-like activity (TcProtChymo) assay.; further: in the data most compounds retested in dose-response had high values; assay type: functional; conditions: 9.37 µM
# T3 sequence (whole entry): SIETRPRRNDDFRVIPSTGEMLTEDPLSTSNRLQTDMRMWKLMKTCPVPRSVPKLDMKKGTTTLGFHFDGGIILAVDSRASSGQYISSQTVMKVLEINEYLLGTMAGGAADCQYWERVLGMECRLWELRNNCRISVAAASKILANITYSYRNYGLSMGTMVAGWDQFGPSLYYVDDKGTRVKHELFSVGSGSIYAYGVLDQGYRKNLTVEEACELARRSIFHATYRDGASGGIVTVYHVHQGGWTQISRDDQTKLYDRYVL
# Homo sapiens = species on record: Homo sapiens; assay: To identify inhibition of the IFN signalling (Jak-Stat) pathway via expression of an eGFP reporter gene under the control of an IFN-stimulated response element (ISRE) containing MxA promoter.; assay type: functional; conditions: 30 µM
# [7] = biological target: T4, Tyrosyl-tRNA synthetase, putative (Trypanosoma cruzi (strain CL Brener)) (UniProt Q4DSP6); assay: Trypanosoma cruzi tyrosyl tRNA synthetase (TcYRS) _High Tyrosine SOP; assay type: functional; conditions: 30 µM; further: in the data most compounds retested in dose-response had high values
# T4 sequence (whole entry): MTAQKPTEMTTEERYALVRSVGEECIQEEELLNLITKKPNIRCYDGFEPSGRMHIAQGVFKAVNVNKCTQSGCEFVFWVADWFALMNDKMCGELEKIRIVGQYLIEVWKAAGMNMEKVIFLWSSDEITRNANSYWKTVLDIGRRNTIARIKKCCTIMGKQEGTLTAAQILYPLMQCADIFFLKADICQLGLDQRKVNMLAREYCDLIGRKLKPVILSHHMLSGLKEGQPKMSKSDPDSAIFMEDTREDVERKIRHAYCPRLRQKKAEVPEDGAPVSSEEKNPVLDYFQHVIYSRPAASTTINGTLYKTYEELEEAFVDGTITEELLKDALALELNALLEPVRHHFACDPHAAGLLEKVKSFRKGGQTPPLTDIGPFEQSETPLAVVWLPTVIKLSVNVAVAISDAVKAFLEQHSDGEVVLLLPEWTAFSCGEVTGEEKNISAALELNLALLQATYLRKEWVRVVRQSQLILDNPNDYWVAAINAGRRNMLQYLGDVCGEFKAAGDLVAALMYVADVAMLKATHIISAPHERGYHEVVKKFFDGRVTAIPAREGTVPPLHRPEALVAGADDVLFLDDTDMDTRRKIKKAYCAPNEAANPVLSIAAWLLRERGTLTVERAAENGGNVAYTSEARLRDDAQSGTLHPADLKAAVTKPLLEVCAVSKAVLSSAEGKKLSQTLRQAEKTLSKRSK
# [8] = biological target: T4, Tyrosyl-tRNA synthetase, putative (Trypanosoma cruzi (strain CL Brener)); assay: Trypanosoma cruzi tyrosyl tRNA synthetase (TcYRS) SOP; assay type: functional; conditions: 30 µM
# [9] = biological target: Chromo domain-containing protein 1 (Saccharomyces cerevisiae (strain ATCC 204508 / S288c) (Baker's yeast)) (UniProt P32657); assay: ScCHD-1 Enzyme Inhibition Assay; assay type: functional; conditions: 30 µM; further: in the data most compounds retested in dose-response had high values
# Chromo domain-containing protein 1 (Saccharomyces cerevisiae (strain ATCC 204508 / S288c) (Baker's yeast)), sequence (P32657 whole entry, the tested form may be a part): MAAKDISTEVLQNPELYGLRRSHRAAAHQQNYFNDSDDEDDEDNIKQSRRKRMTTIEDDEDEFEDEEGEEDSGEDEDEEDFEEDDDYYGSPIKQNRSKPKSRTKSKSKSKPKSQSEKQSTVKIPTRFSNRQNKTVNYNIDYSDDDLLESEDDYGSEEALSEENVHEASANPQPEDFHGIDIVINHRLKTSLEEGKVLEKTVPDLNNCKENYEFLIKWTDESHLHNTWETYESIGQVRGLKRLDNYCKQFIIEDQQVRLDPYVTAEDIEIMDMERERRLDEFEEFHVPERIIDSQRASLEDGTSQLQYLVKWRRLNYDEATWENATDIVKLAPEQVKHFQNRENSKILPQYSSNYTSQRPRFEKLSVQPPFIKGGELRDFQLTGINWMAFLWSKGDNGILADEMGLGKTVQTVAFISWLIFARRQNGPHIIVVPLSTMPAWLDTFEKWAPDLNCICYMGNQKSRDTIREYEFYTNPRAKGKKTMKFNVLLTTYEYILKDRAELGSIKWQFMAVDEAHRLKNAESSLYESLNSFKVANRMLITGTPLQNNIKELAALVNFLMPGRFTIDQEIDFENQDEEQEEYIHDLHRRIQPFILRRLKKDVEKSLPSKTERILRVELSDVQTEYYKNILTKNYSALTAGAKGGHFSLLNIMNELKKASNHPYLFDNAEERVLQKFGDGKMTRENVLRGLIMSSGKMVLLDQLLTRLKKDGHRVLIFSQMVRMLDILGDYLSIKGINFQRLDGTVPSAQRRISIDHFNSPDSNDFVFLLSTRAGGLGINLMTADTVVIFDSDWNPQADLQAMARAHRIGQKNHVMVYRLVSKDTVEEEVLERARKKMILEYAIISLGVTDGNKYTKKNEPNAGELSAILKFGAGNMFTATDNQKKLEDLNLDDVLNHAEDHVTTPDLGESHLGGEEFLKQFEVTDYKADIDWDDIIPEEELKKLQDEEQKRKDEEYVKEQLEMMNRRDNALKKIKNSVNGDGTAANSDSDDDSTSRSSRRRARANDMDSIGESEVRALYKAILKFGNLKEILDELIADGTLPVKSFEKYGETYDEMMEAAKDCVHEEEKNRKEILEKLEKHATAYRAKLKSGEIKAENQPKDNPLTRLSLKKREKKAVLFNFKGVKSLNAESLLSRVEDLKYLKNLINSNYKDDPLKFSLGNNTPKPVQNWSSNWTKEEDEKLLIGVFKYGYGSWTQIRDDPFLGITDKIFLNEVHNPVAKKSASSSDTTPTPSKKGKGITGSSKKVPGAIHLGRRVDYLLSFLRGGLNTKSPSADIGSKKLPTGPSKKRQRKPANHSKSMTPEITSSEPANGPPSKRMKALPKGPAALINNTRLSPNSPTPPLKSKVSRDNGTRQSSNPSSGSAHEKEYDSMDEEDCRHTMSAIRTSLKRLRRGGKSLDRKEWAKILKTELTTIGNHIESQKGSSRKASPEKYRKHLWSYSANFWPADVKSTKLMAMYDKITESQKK
# Sialic acid-binding Ig-like lectin 9 (Homo sapiens), sequence (Q9Y336 whole entry): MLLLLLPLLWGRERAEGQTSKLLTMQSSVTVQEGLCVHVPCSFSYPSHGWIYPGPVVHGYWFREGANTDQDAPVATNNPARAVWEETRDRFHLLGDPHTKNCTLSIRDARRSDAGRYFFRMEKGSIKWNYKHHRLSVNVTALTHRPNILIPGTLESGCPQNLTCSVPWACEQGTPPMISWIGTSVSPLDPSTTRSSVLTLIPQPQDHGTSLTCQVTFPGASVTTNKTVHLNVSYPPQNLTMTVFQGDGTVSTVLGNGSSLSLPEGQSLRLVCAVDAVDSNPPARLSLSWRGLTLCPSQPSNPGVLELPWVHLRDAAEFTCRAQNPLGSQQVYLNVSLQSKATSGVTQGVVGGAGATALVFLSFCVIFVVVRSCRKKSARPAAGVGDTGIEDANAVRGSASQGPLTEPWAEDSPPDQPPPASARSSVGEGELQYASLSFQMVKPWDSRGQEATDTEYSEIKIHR
# Protein translocase subunit SecA (Escherichia coli (strain K12)), sequence (P10408 whole entry): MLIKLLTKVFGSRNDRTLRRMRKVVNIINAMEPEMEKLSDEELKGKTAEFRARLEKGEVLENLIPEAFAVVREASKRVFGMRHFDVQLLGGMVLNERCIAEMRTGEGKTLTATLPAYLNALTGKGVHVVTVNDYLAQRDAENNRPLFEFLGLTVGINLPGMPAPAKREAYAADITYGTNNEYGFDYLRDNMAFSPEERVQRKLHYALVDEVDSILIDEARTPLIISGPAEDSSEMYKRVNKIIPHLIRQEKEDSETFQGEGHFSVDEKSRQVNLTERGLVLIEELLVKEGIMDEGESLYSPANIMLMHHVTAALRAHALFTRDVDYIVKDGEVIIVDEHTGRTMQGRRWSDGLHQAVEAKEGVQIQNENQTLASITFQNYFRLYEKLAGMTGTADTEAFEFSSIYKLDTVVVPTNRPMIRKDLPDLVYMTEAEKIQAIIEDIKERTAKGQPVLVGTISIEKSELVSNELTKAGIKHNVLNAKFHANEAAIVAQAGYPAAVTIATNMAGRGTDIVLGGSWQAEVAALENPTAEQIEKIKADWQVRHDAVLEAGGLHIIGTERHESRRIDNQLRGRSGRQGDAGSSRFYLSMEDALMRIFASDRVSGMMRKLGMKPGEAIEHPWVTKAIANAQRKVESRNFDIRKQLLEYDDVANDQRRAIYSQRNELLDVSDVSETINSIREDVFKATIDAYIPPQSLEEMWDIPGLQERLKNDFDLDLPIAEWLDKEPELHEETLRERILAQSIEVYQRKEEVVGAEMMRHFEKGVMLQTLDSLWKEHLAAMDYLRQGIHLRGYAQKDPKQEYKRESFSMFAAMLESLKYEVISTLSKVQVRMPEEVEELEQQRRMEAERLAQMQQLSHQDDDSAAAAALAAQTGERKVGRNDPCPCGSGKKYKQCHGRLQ
SMILES,Percent Effect [1] [%],Percent Effect [2] [%],Percent Effect [3] [%],Percent Effect [4] [%],Percent Effect (Trypanosoma cruzi) [%],Percent Effect [5] [%],Percent Effect [6] [%],Percent Effect (Homo sapiens) [%],Percent Effect [7] [%],Percent Effect [8] [%],Percent Effect [9] [%]
Cc1ccoc1C(=O)NC1CCN(Cc2cccc3c2OCCO3)CC1,-5.22,16.5,-78.8,6.72,3.38,-5.38,13.9,8.82,13.5,25.3,-24.5
CS(=O)(=O)CC(=O)N1C[C@@H]2COC[C@]2(c2nnc(C3CC3)o2)C1,-5.11,21.3,-7.29,-4.69,3.86,-53.9,14,19.8,3.12,22.5,-11.9
CC(C)C(C)NC(=O)Nc1ccc(CS(C)(=O)=O)cc1 (configuration not stated),-5.9,5.26,7.91,3.79,4.77,-14.2,15.6,12.9,-5.32,10.4,-1.16
O=C(Nc1cc(F)ccc1OCC1CCCO1)c1ccccn1 (configuration not stated),-2.56,2.6,23.7,12.2,3.04,3.16,0.242,2.47,2.86,9.41,-15.1
CC(=O)Nc1nc(CN2CCCC2Cn2cc(C)cn2)cs1 (configuration not stated),0.188,13,1.99,-21.8,1.08,-6.53,21.9,4.62,9.52,25.9,-28.6
Cn1cc(CNCCOc2ccc(F)c(F)c2)c(-c2cccnc2)n1,-6.54,5.41,-6.5,20.6,1.47,0.744,5.41,7.57,4.3,8.64,-3.29
OCC1CCCN1c1cc(N2CCC(OC3CCCC3)CC2)ncn1 (configuration not stated),-0.479,23.4,-10.1,-5.43,3.04,2.32,15.8,-7.13,7.62,23.5,-22.6
CC1CCN(c2ncc3c(n2)CN(c2ccc4c(c2)OCO4)C3=O)CC1,-4.8,7.79,-3.15,7.77,0.492,-9.65,14.1,-2.83,5.38,11.1,1.03
Cc1nccc(-c2cccc(NCC(=O)N3CCCCCCC3)c2)n1,-8,-5.26,11.7,-8.15,-0.28,-0.36,5.16,28.6,2.46,-1.24,-1.53
Cc1ccc(CC(=O)N2Cc3nccn3CC(Cn3cccn3)C2)cc1 (configuration not stated),0.712,8.22,-7.73,14.5,3.77,2.79,11.2,17.3,4.17,16.1,-6.87
Cc1cccnc1NC(=O)CSc1ccc2c(c1)OCCO2,-3.38,-4.17,-2.48,-6.94,-2.04,-1.77,8.42,7.78,0,-2.56,-2.02
CN(Cc1cnn(C)c1)C(=O)NC1CCC(O)CC1 (configuration not stated),-2.67,4.17,-6.32,15.8,2.82,9.71,13,-3.51,0,2.56,-2.95
Cc1csc(Nc2cc(C3CCCCN3C)nc(C)n2)n1 (configuration not stated),1.97,8,7.4,-13.6,-5.71,3.5,17.5,14.7,4.25,6.41,-0.0696
Cc1ccc2cnn(CCC(=O)NCc3c(C)nn(C)c3C)c2c1,-6.31,2.6,0.586,1.87,0.492,-1.38,8.98,7.06,3.23,6.17,-1.97
CN(C)CC1CN(c2ccc(C#N)cn2)CCO1 (configuration not stated),-4.87,-5.26,-3.08,5.48,3.27,-4.32,-5.16,-1.95,2.46,3.7,-8.21
Cc1nn(C)c(C)c1C1CCCN1Cc1cccc(C(=O)N(C)C)c1 (configuration not stated),-2.08,7.59,-8.35,3.65,4.06,0.76,2.54,-16.6,4.43,8.86,0.0198
CCNC(=O)c1ncn2c1CN(C)S(=O)(=O)c1ccccc1-2,0.812,2.74,2.65,7.01,-2.58,-2,14,11,1.04,6.17,-0.402
O=C(Cc1ccccc1F)N1CCN(C(=O)c2cccc(F)c2)CC1,0.735,7.89,-4.8,-9.01,-7.69,3.55,18.9,13.3,0,-59.7,27.2
Cc1ccc(N2CCN(C(=O)COc3ccccc3)CC2)nn1,-2.94,8.22,6.52,-4.33,-3.92,-0.909,10.8,13.2,5.38,17.5,-6.41
COC(=O)c1ccc(S(=O)(=O)NCc2cccnc2N(C)C)cc1,-2.49,17.7,0.13,-11,-8.59,-4.18,4.67,66.2,-16.3,16.5,-6.7
CNS(=O)(=O)c1cc(C(=O)NC2CCOc3ccccc32)cc(C)c1C (configuration not stated),-6.38,-2.63,13.9,-3.37,-3.41,-4.73,8.53,-0.414,4.25,7.79,7.83
Cc1nc(-c2ccsc2)ccc1C(=O)O,-3.65,4.17,0.691,-1,0.68,2.65,21.9,-3.42,5.26,10.3,-3.62
